Measles CPE: protection of cells from measles virus; protection (pct of control), % at 4 µM; 1.5% of 140,000 active; Measles virus-infected cells, CPE protection, absorbance; in the data active means protection mostly above about 24%, no sharp cut-off; inactive means mostly below about 26%
CYP2C9 act: increases human cytochrome P450 2C9 activity; P11712; recombinant CYP2C9, luciferin-H conversion, luminescence; active compounds read high; factor 1 = untreated enzyme, 0 = blocked; activation factor at 5 µM; 1.4% of 96,000 active;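 active means activation factor of 2 or more for CYP2C9 at a 5 µM dose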;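 further: 0 = sulfaphenazole-blocked wells and 1 = vehicle-only wells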
Target sequence (P11712 whole entry, looked up): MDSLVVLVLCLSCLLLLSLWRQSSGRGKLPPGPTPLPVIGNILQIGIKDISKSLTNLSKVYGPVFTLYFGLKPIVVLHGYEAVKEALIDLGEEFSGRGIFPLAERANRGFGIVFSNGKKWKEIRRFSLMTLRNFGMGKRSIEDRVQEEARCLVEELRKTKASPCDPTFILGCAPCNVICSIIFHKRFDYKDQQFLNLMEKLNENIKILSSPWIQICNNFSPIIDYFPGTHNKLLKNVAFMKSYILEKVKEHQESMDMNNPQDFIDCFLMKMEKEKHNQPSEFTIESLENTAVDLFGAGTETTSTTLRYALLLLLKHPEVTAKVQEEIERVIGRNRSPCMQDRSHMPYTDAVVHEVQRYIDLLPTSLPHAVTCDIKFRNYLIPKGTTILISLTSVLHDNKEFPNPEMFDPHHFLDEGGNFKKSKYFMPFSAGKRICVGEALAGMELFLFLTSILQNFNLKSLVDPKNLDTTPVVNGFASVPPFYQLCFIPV
CYP2C19 inhib: human CYP2C19 inhibition | 21% of 96,000 active | AID 778 | CYP2C19 Supersomes, luciferin-H EGE luminescence, 30 min | inhibition, % at 5 µM | P33261;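 active means CYP2C19 inhibition above a set limit at 5 µM in the primary screen, cut at about 50% in these data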;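 further: plate controls were negative control wells for no effect and 2.5 mM tranylcypromine positive control for full effect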
CYP2C19 activ: cytochrome P450 2C19 (human) activation | P33261 | recombinant CYP2C19, luciferin-H EGE luminescence; active compounds read high; 0 = fully inhibited enzyme, 1 = untreated enzyme | activation factor at 5 µM | 96,000 tested, under 10 active | AID 1025;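 active means activation factor of at least 2 at 5 µM in the primary screen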;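 further: 0 = wells with 2.5 mM tranylcypromine and 1 = vehicle-only wells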
CYP2C9 inh: inhibitors of human CYP2C9 | P11712 | CYP2C9 Supersomes, luciferin-H conversion, luminescence | inhibition, % at 5 µM | 20% of 96,000 active | AID 777;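 active means blocking of liver enzyme CYP2C9 beyond about 50% at 5 µM, limit read from the data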
Numbers without * were called inactive. The list is not random: actives were taken first. Their share in the collection is about 22%.

CSc1nnc(Cc2ccc3c(c2)OCO3)o1 was read as Measles CPE 7.5, CYP2C9 act 0.9, CYP2C19 inhib 21.5, CYP2C19 activ 0.8 and CYP2C9 inh 8.0.
`COc1ccc(N2CCN(/C(=N\S(=O)(=O)c3ccccc3)Nc3nc(C)cc(C)n3)CC2)cc1` gave Measles CPE 4.8, CYP2C9 act 0.3, CYP2C19 inhib 10.8, CYP2C19 activ 0.9 and CYP2C9 inh 66.7*.
For CC(=O)C1=C(C)OC(N)=C(C#N)C1c1ccco1 (stereo unspecified) the results were Measles CPE 3.6, CYP2C9 act 1, CYP2C19 inhib 36.5, CYP2C19 activ 0.6 and CYP2C9 inh -3.9.
For Cc1c(C(=O)NCC2COc3ccccc3O2)oc2ccc(S(=O)(=O)N3CCOCC3)cc12 (stereo unspecified) the results were Measles CPE 2.0, CYP2C9 act 0.4, CYP2C19 inhib 18.4, CYP2C19 activ 0.8 and CYP2C9 inh 55.8*.
Screening Cc1cc(C(=O)CSc2ccc(F)cc2)cc(C)c1OC(=S)N(C)C returned Measles CPE 4.8, CYP2C9 act 0.2, CYP2C19 inhib 93.5*, CYP2C19 activ 0.1 and CYP2C9 inh 81.2*.
CCS(=O)(=O)N1CCN(Cc2nc3ccccc3c(=O)[nH]2)CC1 was read as Measles CPE 12.7, CYP2C9 act 0.9, CYP2C19 inhib 3.2, CYP2C19 activ 1 and CYP2C9 inh 6.2.
For Cn1cnc2cc(NC(=O)c3ccc(Cl)cc3)ccc21 the results were Measles CPE 12.7.
`COc1ccc(OCC(O)Cn2ccnc2C)cc1` (stereo unspecified) gave Measles CPE 5.0.
`COc1cccc(CNC(=O)C2CCN(S(=O)(=O)N3CC(C)CC(C)C3)CC2)c1` (stereo unspecified) gave Measles CPE 6.1, CYP2C9 act 0.9, CYP2C19 inhib 15.3, CYP2C19 activ 0.8 and CYP2C9 inh 10.5.
`COc1ccccc1N1CCN(C(=O)c2ccc(NC(C)=O)cc2)CC1` gave Measles CPE 7.0, CYP2C9 act 1, CYP2C19 inhib -4.9, CYP2C19 activ 1 and CYP2C9 inh -4.2.
`CC(=O)NC(=O)NC1OC(=O)C(Cl)=C1Cl` (stereo unspecified) gave Measles CPE 16.0, CYP2C9 act 1.2, CYP2C19 inhib -23.5, CYP2C19 activ 1.2 and CYP2C9 inh -24.9.
`Cc1cc(C(F)(F)F)c(C#N)c(Sc2ccccc2)n1` gave Measles CPE 5.8, CYP2C9 act 0.8, CYP2C19 inhib 31.7, CYP2C19 activ 0.7 and CYP2C9 inh 16.2.
`CCCNc1c(NC(C)=O)c(=O)oc2ccccc12` gave Measles CPE 16.6.
For CN(C(=O)c1cccc(C#N)c1)c1nnc(C2CCCO2)s1 (stereo unspecified) the results were Measles CPE 10.8, CYP2C9 act 0.9, CYP2C19 inhib 0.9, CYP2C19 activ 1 and CYP2C9 inh 5.5.
Screening O=C(CSc1nc(-c2ccccc2F)nc2nc[nH]c12)Nc1c(Cl)cc(Cl)cc1Cl returned Measles CPE 7.7.
CCOC(=O)C1=C(C)N(C)C(C)=C(C(=O)OCC)C1c1ccc(C(=O)OC)cc1 was read as Measles CPE -1.1, CYP2C9 act 0, CYP2C19 inhib 99.0*, CYP2C19 activ 0 and CYP2C9 inh 98.7*.
Screening O=c1sc2ccccc2n1CCCOc1ccccc1 returned Measles CPE 9.2, CYP2C9 act 0.4, CYP2C19 inhib 47.1, CYP2C19 activ 0.5 and CYP2C9 inh 62.2*.
`CC(NC(=S)Nc1ccccc1Cl)C(c1ccccc1)N1CCOCC1` (stereo unspecified) gave Measles CPE 4.5.
COC(=O)C1=C(C)Nc2nnnn2C1c1ccco1 (stereo unspecified) was read as Measles CPE 14.2, CYP2C9 act 0.6, CYP2C19 inhib 20.0, CYP2C19 activ 0.8 and CYP2C9 inh 36.6.
Screening COCCCNC(=O)CSc1nc2ccccc2c(=O)n1CCCC(=O)NCC1CCCO1 (stereo unspecified) returned Measles CPE 3.7, CYP2C9 act 0.5, CYP2C19 inhib 19.5, CYP2C19 activ 0.8 and CYP2C9 inh 45.7.
For CC(/C=N/n1c(C2CCCCC2)n[nH]c1=S)=C\c1ccccc1 the results were Measles CPE 4.5, CYP2C9 act 0.4, CYP2C19 inhib 38.5, CYP2C19 activ 0.6 and CYP2C9 inh 61.2*.
CCOC(=O)N1CCC(NC(=O)CC(NS(=O)(=O)c2ccc(C)cc2)c2ccco2)CC1 (stereo unspecified) was read as Measles CPE 13.2, CYP2C9 act 0.4, CYP2C19 inhib 48.2, CYP2C19 activ 0.5 and CYP2C9 inh 59.1*.
`O=C(COc1ccccc1)c1cn(CC(=O)N2CCOCC2)c2ccccc12` gave Measles CPE 31.0, CYP2C9 act 0.3, CYP2C19 inhib 33.8, CYP2C19 activ 0.7 and CYP2C9 inh 70.7*.
`Cc1c(C#N)c(N=CN(C)C)c(C(=O)c2ccc(Br)cc2)n1-c1ccccc1` gave Measles CPE 7.2, CYP2C9 act 0.8, CYP2C19 inhib 19.8, CYP2C19 activ 0.8 and CYP2C9 inh 22.0.
Screening O=C(c1ccccc1)c1nnc(-c2ccncc2)o1 returned Measles CPE 2.0, CYP2C9 act 0.8, CYP2C19 inhib 70.6*, CYP2C19 activ 0.3 and CYP2C9 inh 18.8.
Screening CCCN(CCO)Cc1ccc2ccccc2c1 returned Measles CPE 12.4, CYP2C9 act 1, CYP2C19 inhib 51.6*, CYP2C19 activ 0.5 and CYP2C9 inh 3.6.
Screening COc1ccc(-c2nc(Cn3c(SCc4cccc(F)c4)nc4ccncc43)c(C)o2)cc1OC returned Measles CPE 4.1, CYP2C9 act 0.1, CYP2C19 inhib 73.2*, CYP2C19 activ 0.3 and CYP2C9 inh 89.0*.
For Cc1csc(NC(=O)c2cnccn2)n1 the results were Measles CPE 32.3, CYP2C9 act 1, CYP2C19 inhib 13.6, CYP2C19 activ 0.9 and CYP2C9 inh -3.3.
Screening COC(=O)c1cc2occc2n1Cc1ccc(Cl)cc1 returned Measles CPE 5.0, CYP2C9 act 0.9, CYP2C19 inhib 1.9, CYP2C19 activ 1 and CYP2C9 inh 11.0.
Screening O=C(NC(=S)Nc1ccc(CN2CCOCC2)cc1)c1ccccc1[N+](=O)[O-] returned Measles CPE 18.3.
`COc1ccccc1C(=O)Nc1ccc(S(=O)(=O)Nc2cc(C)nc(C)n2)cc1` gave Measles CPE 10.5, CYP2C9 act 0.4, CYP2C19 inhib 0.2, CYP2C19 activ 1 and CYP2C9 inh 55.9*.
Screening COc1ccc2[nH]c(=O)c(C(c3nnnn3C3CCCC3)N3CCN(Cc4ccc5c(c4)OCO5)CC3)cc2c1 (stereo unspecified) returned Measles CPE 4.8, CYP2C9 act 0.2, CYP2C19 inhib -7.9, CYP2C19 activ 1.1 and CYP2C9 inh 83.8*.

Screening results (PubChem BioAssay)
